# Reference: the supplement of paper PMC9262897, “Low-cost anti-mycobacterial drug discovery using engineered E. coli” (Nature Communications, 2022)
# Where a name gives a salt, the structure may show the parent alone. ± gives the standard deviation of the averaged measurements.
# Experiments:
# Assay in all cases: growth (OD600 after 10 h); higher = more growth (less inhibition)
# [1] = test system: E. coli TESEC Alr+ wild-type control; details: compound 0.1 mM; raw OD600 reference: median of DMSO wells 0.241, cell-free background 0.041
# Description: (§1)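 TESEC Mtb Alr E. coli, or the Alr+ wild-type control, in 384-well plates with Prestwick library compounds at 0.1 mM and 1% DMSO, across arabinose induction levels of 1E3 to 1E7 nM. Growth is read as OD600 after 10 h at 37 °C in triplicate biological replicates.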
# [2] = test system: E. coli TESEC Mtb Alr; details: compound 0.1 mM
# Description: as §1
# [3] = test system: E. coli TESEC Mtb Asd; details: compound 0.1 mM
# Description: (§2)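 TESEC E. coli strains in which the native enzyme is deleted and replaced by arabinose-inducible Mtb Asd, DapB, CysH or TrpD, each grown in its selective medium. Strains were screened against the Prestwick library at 0.1 mM and 1% DMSO in 384-well format at low and high arabinose induction. Growth is read as OD600 after 10 h in triplicate.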
# [4] = test system: E. coli TESEC Mtb DapB; details: compound 0.1 mM
# Description: as §2
# [5] = test system: E. coli TESEC Alr+ wild-type control; details: compound 0.1 mM; raw OD600 reference: median of DMSO wells 0.49, cell-free background 0.052
# Description: (§3)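 TESEC Mtb Alr E. coli (ΔaraC ΔtolC ΔentC Δalr ΔdadX, arabinose-inducible Mtb Alr) or the Alr+ wild-type control strain, grown in defined M9-fructose medium without D-alanine in 96-well plates with Prestwick library compounds at 0.1 mM and 1% DMSO. Low Alr induction is 0.1 µM arabinose and high induction is 10 mM arabinose.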
# [6] = test system: E. coli TESEC Mtb Alr; details: compound 0.1 mM; remark: listed apart in the source
# Description: as §3
# [7] = arabinose 1000 nM, raw OD600 reference: median of DMSO wells 0.294, cell-free background 0.041
# [8] = arabinose 10000 nM, raw OD600 reference: median of DMSO wells 0.264, cell-free background 0.041
# [9] = arabinose 100000 nM, raw OD600 reference: median of DMSO wells 0.201, cell-free background 0.041
# [10] = arabinose 1000000 nM, raw OD600 reference: median of DMSO wells 0.193, cell-free background 0.041
# [11] = arabinose 10000000 nM, raw OD600 reference: median of DMSO wells 0.146, cell-free background 0.041
# [12] = arabinose induction (level): High, raw OD600 reference: median of DMSO wells 0.331, cell-free background 0.041
# [13] = arabinose induction (level): Low, raw OD600 reference: median of DMSO wells 0.417, cell-free background 0.041
# [14] = arabinose induction (level): High, raw OD600 reference: median of DMSO wells […], cell-free background 0.041
# [15] = arabinose induction (level): Low, raw OD600 reference: median of DMSO wells 0.227, cell-free background 0.041
# [16] = arabinose 100 nM, raw OD600 reference: median of DMSO wells 0.413, cell-free background 0.052
# [17] = arabinose 10000000 nM, raw OD600 reference: median of DMSO wells […], cell-free background 0.052
SMILES,growth [1],"growth [2, 7]","growth [2, 8]","growth [2, 9]","growth [2, 10]","growth [2, 11]","growth [3, 12]","growth [3, 13]","growth [4, 14]","growth [4, 15]",growth [5],"growth [6, 16]","growth [6, 17]"
c1cnc(N2CCN(Cc3ccc4c(c3)OCO4)CC2)nc1 [Piribedil hydrochloride],0.2234 ± 0.0017,0.273 ± 0.0036,0.256 ± 0.0059,0.179 ± 0.01,0.166 ± 0.0044,0.14 ± 0.0043,0.218 ± 0.013,0.399 ± 0.027,0.178 ± 0.01,0.202 ± 0.013,0.512 ± 0.077,0.398 ± 0.014,0.366 ± 0.01
COc1ccccc1N1CCN(CCCNc2cc(=O)n(C)c(=O)n2C)CC1 [Urapidil hydrochloride],0.224 ± 0.0078,0.274 ± 0.021,0.259 ± 0.0036,0.173 ± 0.017,0.17 ± 0.004,0.137 ± 0.0051,0.28 ± 0.038,0.455 ± 0.065,0.183 ± 0.017,0.201 ± 0.015,0.713 ± 0.029,0.409 ± 0.017,0.326 ± 0.011
Clc1ccc(COC(Cn2ccnc2)c2ccc(Cl)cc2Cl)cc1 (stereo not given) [Econazole nitrate],0.0521 ± 0.0032,0.048 ± 0.0022,0.05773 ± 5.8e-05,0.0544 ± 0.0013,0.0574 ± 0.0015,0.0483 ± 0.0014,0.0469 ± 0.00075,0.04693 ± 0.00042,0.04893 ± 0.00047,0.0996 ± 0.064,0.056 ± 0.002,0.059 ± 0.0077,0.0553 ± 0.0037
N#CC(c1ccc(Cl)cc1)c1c(Cl)cc(-n2ncc(=O)[nH]c2=O)cc1Cl (stereo not given) [Diclazuril],0.0414 ± 0.00047,0.0423 ± 0.004,0.0402 ± 0.0002,0.0425 ± 0.0014,0.0405 ± 0.00045,0.0479 ± 0.0017,0.048 ± 0.0019,0.0482 ± 0.002,0.0518 ± 0.0015,0.0496 ± 0.0011,–,0.0632 ± 0.00095,0.0529 ± 0.00089
N=C(N)NC(=N)NCCc1ccccc1 [Phenformin hydrochloride],0.2497 ± 0.002,0.279 ± 0.014,0.274 ± 0.0079,0.2 ± 0.02,0.186 ± 0.0089,0.137 ± 0.0039,0.378 ± 0.07,0.405 ± 0.067,0.203 ± 0.0056,0.211 ± 0.012,0.469 ± 0.053,0.416 ± 0.0069,0.3729 ± 0.003
CCCCOC(=O)c1ccc(N)cc1 [Butamben],0.194 ± 0.0098,0.23 ± 0.018,0.277 ± 0.0069,0.186 ± 0.011,0.233 ± 0.0061,0.16 ± 0.0031,0.566 ± 0.058,0.304 ± 0.11,0.23 ± 0.086,0.218 ± 0.07,0.452 ± 0.0073,0.36 ± 0.026,0.344 ± 0.018
CC(=O)NS(=O)(=O)c1ccc(N)cc1 [Sulfacetamide sodic hydrate],0.265 ± 0.006,0.313 ± 0.029,0.261 ± 0.0078,0.237 ± 0.011,0.187 ± 0.02,0.151 ± 0.0041,0.375 ± 0.022,0.407 ± 0.063,0.188 ± 0.0037,0.232 ± 0.048,–,0.406 ± 0.013,0.353 ± 0.018
"CCN(CC)CCOc1ccc(C(=C(Cl)c2ccccc2)c2ccccc2)cc1 [Clomiphene citrate (Z,E)]",0.0417 ± 0.00081,0.04167 ± 0.00032,0.04553 ± 0.00029,0.0433 ± 0.0019,0.0493 ± 0.00052,0.0428 ± 0.00085,0.0496 ± 0.0019,0.0482 ± 0.00099,0.04853 ± 0.00015,0.0475 ± 0.00049,–,0.0696 ± 0.034,0.0856 ± 0.015
Nc1nc2n[nH]nc2c(=O)[nH]1 [Azaguanine-8],0.21 ± 0.0092,0.241 ± 0.0083,0.194 ± 0.0047,0.239 ± 0.0079,0.143 ± 0.0028,0.132 ± 0.009,0.397 ± 0.01,0.42 ± 0.044,0.235 ± 0.032,0.26 ± 0.084,0.3656 ± 0.0032,0.409 ± 0.026,0.245 ± 0.16
O=C1CCc2cc(OCCCCc3nnnn3C3CCCCC3)ccc2N1 [Cilostazol],0.148 ± 0.028,0.194 ± 0.027,0.1826 ± 0.00091,0.125 ± 0.0036,0.0688 ± 0.0017,0.123 ± 0.0057,0.225 ± 0.051,0.285 ± 0.033,0.16 ± 0.013,0.181 ± 0.0043,0.461 ± 0.015,0.411 ± 0.0062,0.145 ± 0.015
CCN(CC)C(=O)/C(C#N)=C/c1cc(O)c(O)c([N+](=O)[O-])c1 [Entacapone],0.0523 ± 0.00059,0.0552 ± 0.0036,0.0571 ± 0.00062,0.0534 ± 0.0015,0.0544 ± 0.00092,0.0482 ± 0.00026,0.142 ± 0.005,0.149 ± 0.029,0.138 ± 0.007,0.172 ± 0.0056,–,0.195 ± 0.011,0.0695 ± 0.0028
C[C@H](CS)C(=O)N1CCC[C@H]1C(=O)O [Captopril],0.259 ± 0.003,0.291 ± 0.019,0.253 ± 0.012,0.198 ± 0.027,0.176 ± 0.0095,0.148 ± 0.011,0.358 ± 0.044,0.399 ± 0.027,0.187 ± 0.019,0.21 ± 0.027,0.475 ± 0.059,0.41 ± 0.0091,0.382 ± 0.021
COc1ccc2cc([C@@H](C)C(=O)O)ccc2c1 [(R) -Naproxen sodium salt],0.263 ± 0.0059,0.311 ± 0.018,0.275 ± 0.0043,0.198 ± 0.0079,0.183 ± 0.0045,0.141 ± 0.0034,0.484 ± 0.02,0.341 ± 0.077,0.196 ± 0.014,0.216 ± 0.052,–,0.408 ± 0.0092,0.317 ± 0.0088
O=C(COc1ccc(Cl)cc1)N1CCN(Cc2ccc3c(c2)OCO3)CC1 [Fipexide hydrochloride],0.13 ± 0.0038,0.146 ± 0.0033,0.138 ± 0.0033,0.154 ± 0.0017,0.0771 ± 0.0022,0.144 ± 0.0034,0.207 ± 0.039,0.214 ± 0.025,0.167 ± 0.0018,0.234 ± 0.024,0.303 ± 0.022,0.38 ± 0.029,0.168 ± 0.033
O=C1Nc2ccc(Cl)cc2[C@@](C#CC2CC2)(C(F)(F)F)O1 [Efavirenz],0.0395 ± 0.00017,0.0401 ± 0.00093,0.0421 ± 0.0013,0.0412 ± 0.0003,0.03963 ± 0.00025,0.0413 ± 0.0013,0.0541 ± 0.0055,0.0488 ± 0.0019,0.0481 ± 0.00017,0.048 ± 0.00069,0.047 ± 0.00044,0.259 ± 0.075,0.049 ± 0.00044
